VP16 counter: VP16 counterscreen qHTS for inhibitors of ROR gamma transcriptional activity | Drosophila S2 Gal4-VP16 UAS-luciferase, luminescence, 20 h | Potency, µM (doses to about 53.6 µM), without a hit: at the highest dose activity, negative = inhibition, most hits filed as inhibitors | hit rate 3.5% among 310,000;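 further: Gal4-VP16 expression switched on by copper sulfate through the metallothionein promoter; nearly all actives have a fitted effect of over 50% in size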
TDP1 cell noCPT: qHTS for Inhibitors of human tyrosyl-DNA phosphodiesterase 1 (TDP1): qHTS in cells in absence of CPT. Potency, µM (titrated, usually from 46.2 µM), without a hit: at the top dose activity change, negative = growth inhibition, most hits filed as inhibitors. DT40 Tdp1-/- hTDP1 cells, no CPT, ATP luminescence, 48 h. AID 686978, 2013. hit rate 15% among 420,000; further: nearly all actives have a fitted effect of over 55% in size
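Seeded 400 DT40-hTDP1 cells/well (vehicle DMSO, no 20 nM CPT); pinned compounds; ≥48 hr at 37 °C; CellTiter-Glo luminescence as viability measure.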
RORg inh: qHTS for inhibitors of ROR gamma transcriptional activity. Potency, µM (highest dose often 53.6 µM), for inactives: top-dose activity change, negative = inhibition, hits mostly inhibitors. hit rate 5.4% among 310,000. Drosophila S2 Gal4-RORgamma UAS-luciferase reporter, 20 h. Nuclear receptor ROR-gamma (Mus musculus), P51450. AID 2551, 2010; further: nearly all actives have a fitted effect of over 60% in size
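Luminescence from a UAS-regulated Photinus luciferase reporter in stably transfected Drosophila Schneider cells is measured; decreased signal marks ROR gamma inhibition. Fusion expression is induced by 700 uM copper sulfate for 20 hr.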
TDP1 block: qHTS Assay for Inhibitors of Tyrosyl-DNA Phosphodiesterase (TDP1); hit rate 0.28% among 350,000; Potency, µM (doses to about 130 µM), inactives show at the highest dose activity change, negative = inhibition, usual class: inhibitors; recombinant TDP1, AlphaScreen DNA substrate cleavage; AID 485290, 2010; further: nearly all actives have a fitted effect of over 40% in size
Target sequence (Q9NUW8 whole entry, looked up): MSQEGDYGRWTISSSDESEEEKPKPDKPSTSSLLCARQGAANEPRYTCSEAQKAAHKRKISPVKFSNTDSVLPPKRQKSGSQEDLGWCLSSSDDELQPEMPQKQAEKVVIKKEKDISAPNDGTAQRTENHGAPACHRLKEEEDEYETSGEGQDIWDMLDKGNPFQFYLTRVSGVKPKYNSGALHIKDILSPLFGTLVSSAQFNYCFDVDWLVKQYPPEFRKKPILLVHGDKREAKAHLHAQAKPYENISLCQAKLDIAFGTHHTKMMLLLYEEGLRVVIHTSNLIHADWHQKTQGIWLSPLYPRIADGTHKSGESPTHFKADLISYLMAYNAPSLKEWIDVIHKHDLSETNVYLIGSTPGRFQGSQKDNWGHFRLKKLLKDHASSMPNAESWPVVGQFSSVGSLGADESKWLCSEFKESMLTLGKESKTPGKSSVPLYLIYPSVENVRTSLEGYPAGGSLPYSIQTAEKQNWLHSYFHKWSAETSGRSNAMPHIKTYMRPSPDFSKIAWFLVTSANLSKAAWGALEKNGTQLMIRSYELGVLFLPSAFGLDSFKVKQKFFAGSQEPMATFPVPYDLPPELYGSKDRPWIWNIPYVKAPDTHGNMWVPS
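Here, a 5' biotin and 3' phosphotyrosine-FITC DNA oligonucleotide reports Tdp1 activity: intact substrate bridges AlphaScreen beads, while cleavage leaves a 3' phosphate and drops signal. All incubations at room temperature.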
DT40 TDP1 CPT: qHTS for Inhibitors of human tyrosyl-DNA phosphodiesterase 1 (TDP1): qHTS in cells in presence of CPT; hit rate 12% among 420,000; chicken DT40 Tdp1-/-;hTDP1 cells + 20 nM CPT, ATP luminescence, 48 h; AID 686979, 2013; Potency, µM (top dose mostly 46.2 µM), for inactives: at the highest dose activity change, negative = growth inhibition, actives largely listed as inhibitors; further: nearly all actives have a fitted effect of over 55% in size
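Chicken DT40 Tdp1-/- cells stably complemented with human TDP1 were seeded at 400 cells/well in medium containing 20 nM camptothecin, exposed to pin-transferred compounds, and grown at 37 °C for at least 48 hr. Viability was read as ATP luminescence.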
Numbers without * were called inactive; ? = inconclusive; · = not tested or not shown; [ ] = dose if it differs, or a comment. Only some compounds are listed: those with a hit (about 19% of all), similar ones and a draw of the others. The call rests on the fitted dose curve; in most records, active means well fitted curve in the direction sought with a large enough effect; inconclusive means small, poorly fitted or top-dose-only effect, or another doubt; inactive means no such curve, though single readings can be large; an effect the other way counts as inactive or inconclusive. On the % scale 0 is the no-effect control and ±100 the full control effect; potency means the concentration at half of the fitted maximal effect.

SMILES | VP16 counter | TDP1 cell noCPT | RORg inh | TDP1 block | DT40 TDP1 CPT
Cn1c(=O)c2c(nc(N3CCOCC3)n2Cc2cccc(Br)c2)n(C)c1=O | · | 5.8µM* | · | 1% | 9.2µM*
CCCOC(=O)CSc1nnc2ccc3ccccc3n12 | · | -9% | · | 2% | -1%
Cc1cc(N2CCN(C(=O)c3ccco3)CC2)n2ncc(-c3ccccc3)c2n1 | ? | 16µM* | ? | -7% | 23µM*
Cc1sc2ncn(CC(=O)Nc3ccc(C(F)(F)F)cc3)c(=O)c2c1S(=O)(=O)N1CCN(C)CC1 | · | 1.3µM* | · | 6% | ?
c1ccc(-c2ccc(-c3nccc4ccccc34)[nH]2)cc1 | 10µM* | · | 5µM* | 10% | ·
CCC(=O)Nc1ccc(NC(=O)c2ccco2)cc1 | -15% | -22% | -37% | 6% | -12%
NCC[C@H](O)C(=O)N[C@@H]1C[C@H](N)[C@@H](O[C@H]2O[C@H](CN)CC[C@H]2N)[C@H](O)[C@H]1O[C@H]1O[C@H](CO)[C@@H](O)[C@H](N)[C@H]1O | 5% | -24% | 6% | · | -4%
CCCc1nc2ccccc2c(C(=O)OCC(=O)NC2CC2)c1CC | · | ? | · | -4% | ?
COc1cc(C(=O)OCCc2c(C)nc3nc[nH]n3c2=O)cc(OC)c1OC | 3% | 1% | -16% | -2% | 10%
N#C/C(=C\c1ccc([N+](=O)[O-])cc1)c1ccccn1 | 6% | 23µM* | -10% | 10% | ?
COc1cc(OC)cc(C(=O)Nc2cccc(NC(=O)c3ccccc3)c2)c1 | -4% | ? | 1% | · | 3%
CC1CCN(C(=S)Nc2ccc3nc4n(c(=O)c3c2)CCCCC4)CC1 | -5% | ? | 28% | 0% | -30%
C=C(C)CN1C(=O)C(=O)N(CC(=C)C)C1=O | -3% | -5% | -11% | -1% | 14%
COc1cc2nc(/C=C/c3cc(OC)c(OC)c(OC)c3)sc2cc1SC | -8% | 5.8µM* | 0% | 3% | 5.8µM*
Nc1ccc(Oc2ccccc2F)nc1 | 7% | 3% | -5% | 10% | 9%
O=C(C[C@H]1C[C@H]2c3cc(NC(=O)CC4CC4)ccc3O[C@H]2[C@H](CO)O1)NCc1ccccc1F | · | ? | · | · | -7%
Cc1ccc(CNC(=O)CCS(=O)(=O)c2ccc(Br)cc2)cc1 | -1% | -6% | 9% | 11µM* | -6%
COc1cccc(-c2cc(C(=O)Nc3cccc(O)c3)no2)c1 | 2.5µM* | -26% | 0.89µM* | 2% | ?
CC(C(=O)NCC1CCCO1)N(C(=O)c1snc(C(N)=O)c1N)c1ccccc1 (stereo not given) | 0% | -2% | 7% | 7% | -7%
O=C(N1CCCCC1)C1(S(=O)(=O)c2ccccc2)CC=CC1 | ? | 8.2µM* | -17% | · | 21µM*
Cc1ccccc1OCC(=O)N/N=C/c1ccccn1 | 7% | ? | 14µM* | 2% | ?
COc1ccc(/C=N/NC(=O)c2c(C)nc3ccc(Cl)cn23)cc1OC | 5% | 8.2µM* | -3% | · | 12µM*
Cc1cccc(-c2noc(CCCC(=O)Nc3ccc(C(N)=O)cc3)n2)c1 | 11µM* | -14% | 16µM* | -1% | -7%
Nc1nc2c(ncn2C2CC(O)C(CO)O2)c(=O)[nH]1 (stereo not given) | 7% | 5.8µM* | -35% | 9%[56.1 µM] | 10µM*
CSc1ncnc2c1ncn2CCCNCc1cccc2ccccc12 | · | ? | · | · | -17%
SMILES | VP16 counter | TDP1 cell noCPT | RORg inh | TDP1 block | DT40 TDP1 CPT
CC1(C)Cc2c(sc3[nH]c(=S)n(Cc4ccco4)c(=O)c23)CO1 | 1.4µM* | ? | 1µM* | · | 21µM*
C[C@H](CO)N1C[C@H](C)[C@H](CN(C)Cc2ccncc2)Oc2ccc(NC(=O)Nc3ccc(C(F)(F)F)cc3)cc2CC1=O | · | 4.6µM* | · | 1% | 3.3µM*
N#C/C(=C\c1cccs1)C(=O)c1ccccc1Cl | 7.9µM* | 16µM* | ? | 6% | 29µM*
Nn1c(SCC(=O)Nc2ccc3c(c2)OCO3)nnc1-c1ccccc1 | 6% | 1% | ? | -1% | -9%
CCCCn1c(N)c(N(CCOC)C(=O)c2ccc(OCc3c(C)noc3C)cc2)c(=O)[nH]c1=O | · | 1% | · | 1% | 12%
CCCn1nc2ccccc2c1P(=N)(N1CCOCC1)N1CCOCC1 | -1% | -7% | 0% | 0% | -1%
CCc1ccc2c(c1)NC(c1cccnc1)=NC(c1ccc(C(C)(C)C)cc1)=N2 | · | ? | · | 9% | 18µM*
O=S(=O)(c1ccccc1)N1CCC2(CCN(c3ccncc3)CC2)CC1 | -11% | 13µM* | -6% | · | 12µM*
CCCCCn1c(=N)n(CC(O)COc2ccccc2OC)c2ccccc21 (stereo not given) | ? | 5.8µM* | ? | -5% | 3.7µM*
CCOc1ccc(CN(C)C(C)C(=O)Nc2ccc([N+](=O)[O-])cc2Cl)cc1OC (stereo not given) | -12% | ? | 28% | 5% | 16µM*
Cc1ccc(/C(O)=C2\C(=O)C(=O)N(C)C2c2ccc(Br)cc2)cc1 (stereo not given) | -2% | -5% | 33% | 4% | 7%
COc1ccc(C(OC(=O)c2cccs2)C(=O)NCC2CCCO2)cc1 (stereo not given) | 7% | -2% | -11% | 8% | 3.7µM*
O=C(NCCOc1ccccc1)c1ccccc1SCC(=O)N1CCCC1 | · | -18% | · | 0% | -4%
COc1ccc(S(=O)(=O)N2CCC(Oc3ccc(-n4cnnn4)cc3)CC2)cc1 | · | -25% | · | 2% | 10µM*
CCOC(=O)c1cc(-c2ccc(C)cc2)n(CCC(=O)NCc2ccccc2)c1C | · | ? | · | 5% | ?
CCN1C(=O)[C@@H]2[C@@H](c3ccc(-c4ccc(Cl)c(Cl)c4)c(OC)c3)N3CCC[C@@]3(C(=O)OC)[C@@H]2C1=O | · | 9.2µM* | · | 7% | 8.2µM*
COc1cccc(C2=CC(=O)C[C@H](c3ccc(Cl)cc3)C2)c1OC | · | ? | · | 2% | 23µM*
CCC1(C)Cc2c(sc3c2c(=O)n(C)c2nnc(SCCc4ccccc4)n32)CO1 (stereo not given) | -1% | 23µM* | 0% | 8% | ?
NCCCNc1nc(N)c([N+](=O)[O-])c(NC2CCCCC2)n1 | ? | 3.7µM* | -39% | · | 4.1µM*
COc1ccc(NS(=O)(=O)c2cccc(C(=O)N3CCN(c4ccccc4O)CC3)c2)cc1 | · | ? | · | -18%[0.505 µM] | ?
